For 38 sequences, binding signal results are on record in publication PMC3795721, “Screening for Protein-DNA Interactions by Automatable DNA-Protein Interaction ELISA”.

Sequence of AT4G31550 (Q9SV15 228-325): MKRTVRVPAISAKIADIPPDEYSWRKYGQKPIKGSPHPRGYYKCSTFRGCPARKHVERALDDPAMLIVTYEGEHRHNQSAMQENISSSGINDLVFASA

The assay addresses AT4G31550 (Arabidopsis thaliana, UniProt Q9SV15 228-325). Description: DPI-ELISA; DPI-ELISA, streptavidin 384-well plate, 1-2 pmol biotinylated dsDNA per well, crude native E. coli extract, anti-His detection; buffer as in Brand et al. [46],; high values mean tight binding. The note with it: tags: C-terminal His (pET-DEST42); label: 5' biotin on forward strand; dsDNA, one strand shown. (An ELISA detects its analyte on a solid surface through an enzyme-linked reagent.)
AAAAAAGCGCGCCCGCACTGTTAATAAAAA: the binding signal turned out to be 0.635 ± 0.106 absorbance.

As to AAAAAATCTATTCCATTTCGCCTTCTAAAA, the binding signal turned out to be 0.68 ± 0.141 absorbance.

Regarding AAAAAATTCAGAGCTTCGAGGTTCCGAAAA, the binding signal turned out to be 0.66 ± 0.0707 absorbance.

Turning to AAAAAAACACCTGTATAGCATGGACGAAAA, the binding signal was 0.73 ± 0.0707 absorbance.

AAAAAAAAGCTTCGGAGTCTTGAGAAAAAA showed a binding signal of 0.685 ± 0.0354 absorbance.

The sequence AAAAAACGCCTTATGCCTCCCGCTCGAAAA displayed a binding signal of 0.675 ± 0.0354 absorbance.

On to AAAAAAACCCGGCCGCCATGGTAGTAAAAA, for which the binding signal was determined as 0.7 ± 0.212 absorbance.

Regarding AAAAAAGCTAGTGCTGCCACCAACGTAAAA, the binding signal amounted to 0.535 ± 0.12 absorbance.

With AAAAAACATTGATAAAATCTCCAGGCAAAA, the binding signal was 0.63 ± 0.141 absorbance.

Take AAAAAAGTACATGCGTAGATAATGTTAAAA: the binding signal stood at 0.59 ± 0.127 absorbance.

Turning to AAAAAAGGTAGTCACATTACGAGGGTAAAA, the binding signal was found to be 0.555 ± 0.0354 absorbance.

The sequence AAAAAATCAGTCTGAGACTTACAACTAAAA gave a binding signal of 0.84 ± 0.283 absorbance.

In the case of AAAAAATGTCCATCTTGCGTCTGTATAAAA, the binding signal was determined as 0.79 ± 0.212 absorbance.

Sequence AAAAAAAACAAAACCTCCTAATAGCGAAAA came in with a binding signal of 0.42 ± 0.113 absorbance.

In turn, AAAAAAAAGCGTTACATCATATGGAAAAAA had a binding signal of 0.56 ± 0.0566 absorbance.

Sequence AAAAAATTGGCACACATGATCTCGGGAAAA had a binding signal of 0.56 ± 0.113 absorbance.

For the sequence AAAAAATACATTTGACTTTGGGTTTCAAAA, the binding signal worked out at 3.4 ± 0.297 absorbance.

Sequence AAAAAAGCTGTCACTGTAGTCGGTCCAAAA gave a binding signal of 0.67 ± 0.0707 absorbance.

For AAAAAAACCCTGTGTCGGCCGATAAAAAA, the binding signal came to 0.58 ± 0.099 absorbance.

For the sequence AAAAAACCAGCCTCAGTCCTGAACAAAAAA, the binding signal was determined as 0.605 ± 0.0636 absorbance.

On to AAAAAAACGGGTTGTGAATGTGGAAGAAAA, for which the binding signal was found to be 0.575 ± 0.148 absorbance.

In turn, AAAAAACATAACCGCAAAATCCCTACAAAA returned a binding signal of 0.545 ± 0.0919 absorbance.

Consider AAAAAATGTGCCCGTGTGTGCTCGCGAAAA, for which the binding signal was determined as 0.73 ± 0.0849 absorbance.

The sequence AAAAAAGTTCGTGCTTAACCCAGTTTAAAA yielded a binding signal of 0.69 ± 0.099 absorbance.

Consider AAAAAAGTATAACGTGTTGTTGACCGAAAA, for which the binding signal is 3.455 ± 0.0212 absorbance.

As for AAAAAAAATACTGCGCACTTGCACTCAAAA, the binding signal was 0.6 ± 0.127 absorbance.

In turn, AAAAAATTTGTTCGGGCTCATAACTGAAAA gave a binding signal of 0.595 ± 0.148 absorbance.

The sequence AAAAAATATGTTTTCGCTTTATTCTTAAAA returned a binding signal of 0.52 ± 0.099 absorbance.

Consider AAAAAAAGTTCGCGGATTTCGGCCATAAAA, for which the binding signal stood at 0.685 ± 0.148 absorbance.

As to AAAAAATGCCCTTTTTATCTTTATGTAAAA, the binding signal stood at 0.65 ± 0.0707 absorbance.

Sequence AAAAAAGTGCGTTCACGCTTGTATCTAAAA gave a binding signal of 0.69 ± 0.17 absorbance.

The sequence AAAAAACCCTAACGAATGCTTTTCGGAAAA came in with a binding signal of 0.66 ± 0.0849 absorbance.

For AAAAAAGCTCCCGTCTCTTAGTTCTAAAAA, the binding signal amounted to 0.695 ± 0.12 absorbance.

The sequence AAAAAAACCGATTACCATTTTTACTGAAAA displayed a binding signal of 0.695 ± 0.148 absorbance.

Regarding AAAAAACGTTGAACCTGGGCCTCAACAAAA, the binding signal is 1.39 ± 0.191 absorbance.

The sequence AAAAAAGGCTTCCACTTTGAGTTTGCAAAA registered a binding signal of 0.57 ± 0.099 absorbance.

As for AAAAAACTGGTGTATCTCCTCAATTAAAAA, the binding signal turned out to be 0.635 ± 0.0636 absorbance.

AAAAAACCTTCCCCCTCTTCTGCCTTAAAA returned a binding signal of 0.665 ± 0.0354 absorbance.
